PubChem BioAssay
The source made the active and inactive calls. How the calls were made is not given here.

Experiment: Brca1-Bard1 BiLC signal decrease – luminescence, single concentration, counter-screen for Mdm2/MdmX interaction inhibitor project, confirmation (AID 504668)
Conditions: Brca1/Bard1 bimolecular luciferase complementation counterscreen, at 8 µM, hits give high values

Row | SMILES | inhibition
1 | c1ccc(-[n+]2nc(Nc3cccc4ccccc34)sc2-c2c3ccccc3cc3ccccc23)cc1 | 23.6% (active)
2 | Cc1ccc(/C=C/C(O)=C2/C(=O)N(C)C3(C)CC2c2ccccc2O3)cc1 (stereo not drawn) | 30.1% (active)
3 | Cc1ccc(S(=O)(=O)Nc2cc(-c3nn(C)c(=O)c4ccccc34)ccc2N2CCOCC2)cc1 | 29.6% (active)
4 | Cc1ccc(-n2c(C)cc(/C=c3/sc4nc5ccccc5n4c3=O)c2C)cc1 | 27.7% (active)
5 | COc1ccc(NC(=O)CSc2nc3c(sc4ccccc43)c(=O)n2CCCN2CCCC2)cc1 | 23.1% (active)
6 | Cc1ccc2nc(-c3ccccn3)c(Nc3ccccc3C)n2c1 | 35.8% (active)
7 | O=C(CN1CCCc2ccccc21)N/N=C/c1c(O)ccc2ccccc12 | 30.3% (active)
8 | CCC(NC(=O)Nc1nnc(C(F)(F)F)s1)(C(F)(F)F)C(F)(F)F | 26.3% (active)
9 | COc1cc(/C=C2\SC(=Nc3ccc(O)cc3)NC2=O)cc(OC)c1OC | 28.2% (active)
10 | CN1CCN(C(=O)CCCN2C(=O)/C(=C/c3cccc(Br)c3)SC2=S)CC1 | 29.2% (active)
11 | CC(C)(C)N1C(=O)[C@H]2[C@@H](c3ccc(Br)cc3)N3C(=O)N(c4ccc(Br)cc4)C(=O)[C@@]3(Cc3ccccc3)[C@H]2C1=O | 35.6% (active)
12 | Cc1sc2ncn(CC(=O)NCCCC(=O)Nc3ccc(C(C)C)cc3)c(=O)c2c1C | 29.2% (active)
13 | COc1cc2c(O)c3c(c(-c4ccc5c(c4)OCO5)c2cc1OC)C(=O)OC3 | 26.1% (active)
14 | Oc1ccc(CNc2ccccc2F)c2cccnc12 | 30.8% (active)
15 | CC(C)c1cc(C(=O)NC2CCCc3c2cnn3-c2ccccc2F)no1 (stereo not drawn) | 29.3% (active)
16 | O=C(CCCN1C(=O)/C(=C\c2cccs2)SC1=S)Nc1cccnc1 | 25.5% (active)
17 | CC[C@@]1(C(=O)OC)N[C@H](CN(C)C(=O)Nc2ccc(C(F)(F)F)cc2)[C@@H]2C(=O)N(Cc3ccccc3)C(=O)[C@@H]21 | 32.2% (active)
18 | O=C(Nc1ccncc1NC(=O)c1cccc([N+](=O)[O-])c1)c1cccc([N+](=O)[O-])c1 | 31% (active)
19 | COc1ccc(Cc2nnc(N/N=C/c3ccc(O)cc3)[nH]c2=O)cc1OC | 24.8% (active)
20 | Cc1cc(C(=O)CCl)c(C)n1CCc1ccc(Cl)cc1 | 30.7% (active)
21 | CC(C)c1ccc(/C=C2\SC(=S)N(CCC(=O)N3CCCCC3CCO)C2=O)cc1 (stereo not drawn) | 29.9% (active)
22 | O=C(Nc1ccccc1)C1=C[C@@H](C2CCCCC2)C[C@@H](OCc2ccc(CO)cc2)O1 | 24.1% (active)

Row | SMILES | inhibition
23 | COc1ccc2cc3c(N)nn(C(=O)c4cccc([N+](=O)[O-])c4)c3nc2c1 | 32.1% (active)
24 | Cc1ccc(C(=O)N2C(CC(=O)Nc3ccc(Cl)cc3)C(=O)NC3CCCCC32)cc1 (stereo not drawn) | 24.8% (active)
25 | O=C(Nc1ccc(Cl)cc1)Nc1csc([N+](=O)[O-])c1 | 30.6% (active)
26 | O=C(/C=C/c1ccc(Cl)cc1)c1ccc([N+](=O)[O-])o1 | 31.4% (active)
27 | CC1=NN(c2nc(-c3ccc(C)cc3)cs2)C(=O)C1N=Nc1ccccc1O (stereo not drawn) | 32.5% (active)
28 | CCn1c(C)cc(C(=O)CN2C(=O)c3ccccc3S2(=O)=O)c1C | 23.2% (active)
29 | O=C(N/N=C(\Cc1ncc[nH]1)c1ccccc1)c1ccccc1 | 24.8% (active)
30 | Nc1ccc(C(=O)OCc2nc3cc4ccccc4cc3[nH]2)cc1 | 34.5% (active)
31 | O=C(CCCl)Nc1nc2c(s1)CCc1ccccc1-2 | 24.6% (active)
32 | C/C(N=Nc1nc2ccccc2s1)=N\Nc1ccccc1O | 26.2% (active)
33 | CC(C)(C)c1cc(C(=O)N/N=C/c2ccccc2O)n(-c2ccccc2)n1 | 28.9% (active)
34 | COc1ccc(C(C)=O)cc1CSc1nnc(-c2ccc(Cl)cc2)n1-c1ccccc1 | 25.6% (active)
35 | O=C1c2ccccc2C(=O)c2c(Nc3ccc(CCO)cc3)ccc(O)c21 | 33.2% (active)
36 | Cc1ccc(NC(=O)Cn2nnc(C(=O)NCCc3ccccc3)c2N)cc1Cl | 29.3% (active)
37 | Cn1c(C(=O)NCc2ccccc2)cc2oc3ccccc3c21 | 32.1% (active)
38 | O=c1cc(CSc2ccc(Cl)cc2)nc(-c2ccccn2)[nH]1 | 30.5% (active)
39 | Cc1ccc2c(C)nc(Nc3nc(CSc4nc5ccccc5[nH]4)cc(=O)[nH]3)nc2c1 | 32.5% (active)
40 | CCN(CC)C(=O)N1c2ccccc2C=Cc2ccccc21 | 33.7% (active)
41 | O=C(Nc1nc(-c2ccccc2)cs1)c1ccccc1NS(=O)(=O)c1ccc(F)cc1 | 25.5% (active)
42 | C=C(C(=O)Oc1ccccc1C(C)(C)C)c1ccccc1 | 34% (active)
43 | Cc1ccc(C(C)C)cc1OCC(=O)Nc1nnc(C2CC2)s1 | 33.4% (active)
44 | O=C(NC(Cc1c[nH]c2ccccc12)C(=O)Nc1ccc(OC(F)(F)F)cc1)c1cccs1 (stereo not drawn) | 25.7% (active)

Row | SMILES | inhibition
45 | O=C(NC(Nc1ncc(S(=O)(=O)c2ccc([N+](=O)[O-])cc2)s1)(C(F)(F)F)C(F)(F)F)c1ccc(Cl)cc1 | 29.5% (active)
46 | O=C(Nc1ccc(-c2nc3ccccc3[nH]2)cc1)c1ccc2c(c1)OCO2 | 28.7% (active)
47 | CC(C)=CCc1c2c(c(O)c3c(=O)c4c(oc13)-c1cc(O)c(O)cc1OC4C=C(C)C)C=CC(C)(C)O2 (stereo not drawn) | 34.4% (active)
48 | CCN1/C(=C/c2ccc3cccc(C)c3[n+]2CC)Sc2ccccc21 | 26.4% (active)
49 | COc1ccc2nc(N=Nc3ccc(O)c4ccccc34)sc2c1 | 35.3% (active)
50 | Cc1cc(C(=O)Nc2ccc(Cl)cc2)c(C)n1-c1ccccc1 | 30.6% (active)
51 | Cc1cc(C)cc(OCc2nc3ncc(Br)cc3[nH]2)c1 | 30.8% (active)
52 | Cc1cccc(NC(c2ccc(C)s2)c2ccc3ccc(C)nc3c2O)n1 (stereo not drawn) | 23.7% (active)
53 | CC(C)CC[n+]1ccccc1/C=C/c1ccc(N(C)C)cc1 | 26.6% (active)
54 | FC(F)(F)c1ccc(CN2C[C@@H]3C(c4ccccc4)C4(c5ccccc5)CC3(C4)[C@H]2c2ccccc2)cc1 (stereo partly drawn) | 27.2% (active)
55 | CCN(CC)CCCN=C1N[C@@H](c2cccc(C(F)(F)F)c2)C(C(=O)OC)=C(C)N1CC | 30.4% (active)
56 | CC(=O)/C(C#N)=C1\NC(=O)C(Cc2cc(Cl)ccc2Cl)S1 (stereo not drawn) | 31.2% (active)
57 | COc1ccc2cc(C(=O)N/N=C/c3sc4ccccc4c3O)ccc2c1 | 32.4% (active)
58 | N=c1n(CCN2CCCCC2)c2ccccc2n1CC(O)c1cccc(Br)c1 (stereo not drawn) | 34.4% (active)
59 | CC(=O)N(C(C)=O)c1ncc2c([nH]c3ccccc32)c1C#N | 33.1% (active)
60 | COc1cccc(CNc2ncnc3ccc(-c4c(C)noc4C)cc23)c1 | 31% (active)
61 | CCOc1ccc(N(C(=O)/C=C/C(=O)Nc2cc(C)on2)C(C(=O)NC2CCCC2)c2ccccc2C)cc1 (stereo not drawn) | 27.4% (active)
62 | C=CCSc1nsc(NC(=O)Nc2ccc(F)cc2)n1 | 28% (active)
63 | O=C(/C=C/c1ccc2ccccc2n1)N1CCN(S(=O)(=O)c2ccc(F)cc2)CC1 | 35.1% (active)
64 | Nc1nc(Cl)nc2c1ncn2C1CC(O)C(CO)O1 (stereo not drawn) | 25.6% (active)
65 | CCOc1ccc(OCc2ccc(C(=O)NN=Cc3ccc[nH]3)cc2)cc1 | 28% (active)
66 | COc1cccc(C(NC(C)=O)c2ccc3cccnc3c2O)c1 (stereo not drawn) | 29.3% (active)

Row | SMILES | inhibition
67 | CN1CCc2c(sc(NC(=O)c3ccc(S(=O)(=O)N4CCc5ccccc54)cc3)c2C(N)=O)C1 | 24.1% (active)
68 | C/C(=N\NC(=O)c1ccc(Cl)c(Cl)c1)c1ccccn1 | 25.9% (active)
69 | CC(C)C(=O)NC(c1ccco1)c1ccc2cccnc2c1O (stereo not drawn) | 24% (active)
70 | COc1ccc(-n2c(C)c([N+](=O)[O-])c3ccc(O)c(CN4CCCCC4)c32)cc1 | 28.9% (active)
71 | CCOc1cc(/C=N/N=C(\N)c2nonc2N)cc(Br)c1OCc1cccc2ccccc12 | 33.4% (active)
72 | Cc1cc(C)cc(NC(=O)CSc2ccc(-c3ccccn3)nn2)c1 | 31.7% (active)
73 | Cc1ccc(C(=O)Nc2nc(-c3ccccn3)cs2)cc1S(=O)(=O)N1CCOCC1 | 23.2% (active)
74 | FC(F)(F)c1cccc(NC(=S)N(CCCN2CCCC2)Cc2cccn2Cc2ccc(Cl)cc2)c1 | 30.3% (active)
75 | O=C(Nc1ccc(F)c(Cl)c1)Nc1csc2ccccc12 | 35% (active)
76 | O=C(Nc1cccc(Cl)c1)Nc1nnc(CSCCOc2ccc(Cl)cc2)s1 | 23% (active)
77 | O=C(Nc1ccc(-c2nc3ccc(NC(=O)c4cccs4)cc3[nH]2)cc1)c1cccs1 | 33.7% (active)
78 | COc1ccc(C(NC(=O)c2cccnc2)c2cc(Cl)c3cccnc3c2O)cc1OC (stereo not drawn) | 26.3% (active)
79 | Cc1ccc(-c2oc3ccccc3c(=O)c2O)cc1 | 24.8% (active)
80 | CCCC(=O)NC(c1ccc(OC)c(OC)c1)c1cc(Cl)c2cccnc2c1O (stereo not drawn) | 27.9% (active)
81 | COc1ccc(C(=O)C(CCCCC(CN(C)C)C(=O)c2ccc(OC)cc2)CN(C)C)cc1 (stereo not drawn) | 30.7% (active)
82 | COc1cc(/C=C/c2ccc3cccc(O)c3n2)cc(OC)c1OC | 27.2% (active)
83 | COC(=O)[C@@]1(Cc2ccccc2)[C@H]2C(=O)N(Cc3ccccc3)C(=O)[C@H]2[C@H]2CN=C(SCc3ccc(C#N)cc3)N21 | 28.4% (active)
84 | CC(C)CCNC(=O)C(c1ccncc1)N(Cc1cccs1)C(=O)Cn1nnc(-c2ccc(F)cc2)n1 (stereo not drawn) | 26.3% (active)
85 | N#CC(C#N)=C(Nc1ccc(F)cc1)SCc1cccc(F)c1 | 23.3% (active)
86 | Cc1ccc(S(=O)(=O)CCc2nc3ccccc3n2CCC#N)cc1 | 32.2% (active)
87 | CCN(CC)CCNC(=O)c1ccc(NC(=O)c2cn(-c3ccc(F)cc3)nc2-c2cccc(OC)c2)cc1 | 27.9% (active)
88 | CCN1CCN(Cc2ccc(NC(=O)c3ccc(C)c(NC(=O)c4cccc(-c5cn[nH]c(=O)c5)c4)c3)cc2C(F)(F)F)CC1 | 32% (active)
